Experimental data: PubChem BioAssay (Tox21)
Results filed as inconclusive are left out. Activity calls are given as the source filed them. Unless noted, calls come from the whole dose curve; as a rule, active = well fitted curve in the direction sought with a large enough effect in the repeat runs; inconclusive = weak or mixed curves; inactive = no such curve, though single readings can be large; an effect the other way counts as inactive or inconclusive.

Experiments:
[1] = qHTS assay to identify small molecule agonists of the vitamin D receptor (VDR) signaling pathway - cell viability counter screen (AID 743224); note: series mostly up to about 63 µM; % is set by controls: 0 for no effect and ±100 for the full control effect; nearly all actives have a fitted effect of over 50% in size
How it was run: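 Cells: VDR-bla, 2,000/well, settled 4 h. Treatment: compounds in DMSO, 16 h, 37C/5% CO2. Readout: CellTiter-Glo luminescence after 30 min RT.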

[2] = qHTS assay to identify small molecule antagonists of the vitamin D receptor (VDR) signaling pathway - cell viability counter screen (AID 743225); note: % is set by controls: 0 for no effect and ±100 for the full control effect; nearly all actives have a fitted effect of over 50% in size
How it was run: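 VDR-UAS-bla HEK 293T cells were plated and incubated 4 h at 37C, then dosed with compound plus 3 nM (final) 1-alpha,25-dihydroxyvitamin D3 for 16 h. After the 2 h beta-lactamase read, viability in the same wells was read as CellTiter-Glo luminescence after 30 min at room temperature.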

[3] = qHTS assay to identify small molecule agonists of the NFkB signaling pathway (AID 1159509; active = well fitted curve in the direction sought with a large enough effect in the signal ratio in the repeat runs, not every such curve was filed as active; the % refers to the signal ratio; note: series mostly up to about 61 µM; % is set by controls: 0 for no effect and ±100 for the full control effect)
How it was run: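 Pathway activation was measured in ME-180 cells stably expressing beta-lactamase under NF-kB response element control. Substrate cleavage was read as the 460/530 nm emission shift after 5 hr compound incubation.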

[4] = qHTS assay to identify small molecule agonists of the NFkB signaling pathway - cell viability counter screen (AID 1159515; calls by dose curve; note: series mostly up to about 61 µM; % is set by controls: 0 for no effect and ±100 for the full control effect; nearly all actives have a fitted effect of over 55% in size)
How it was run: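 Cells are seeded (2,000 NFkB-bla ME-180 per well), rested overnight, and dosed with DMSO-dissolved compounds for 5 hr at 37 C. Viability is then read by CellTiter-Glo luminescence after 30 min at room temperature.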

[5] = qHTS assay to identify small molecule agonists of the endoplasmic reticulum stress response signaling pathway (AID 1159516; active = well fitted activation curve with a large enough effect in the signal ratio in the repeat runs, not every such curve was filed as active; the % refers to the signal ratio; note: % is set by controls: 0 for no effect and ±100 for the full control effect)
How it was run: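 Cells are seeded at 1,500 per well and incubated overnight. Compounds in DMSO are added for 5 hr at 37 C, then beta-lactamase FRET substrate for 2 hr at room temperature, and fluorescence at 460 and 530 nm is measured.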

[6] = qHTS assay to identify small molecule agonists of the endoplasmic reticulum stress response signaling pathway - cell viability counter screen (AID 1159517; calls by dose curve;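 note: HeLa cells carrying an ER stress response element beta-lactamase reporter; series mostly up to about 61 µM; % is set by controls: 0 for no effect and ±100 for the full control effect; nearly all actives have a fitted effect of over 50% in size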)
How it was run: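 In parallel with the ESRE reporter read, cytotoxicity was scored by CellTiter-Glo luminescence (30 min, room temperature) on HeLa ESRE-bla cells dosed for 5 hr.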

[7] = qHTS assay to identify small molecule antagonists of the retinoid-related orphan receptor gamma (ROR-gamma) signaling pathway - cell viability counter screen (AID 1159520); note: % is set by controls: 0 for no effect and ±100 for the full control effect; nearly all actives have a fitted effect of over 50% in size
How it was run: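 Tet-on ROR gamma CHO cells were given compounds for 2 hr, then doxycycline hyclate at 1 uM final, and incubated 16 hr at 37 C. Viability was measured as ATP content by CellTiter-Glo luminescence.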

[8] = biological target: Nuclear receptor ROR-gamma (Homo sapiens) (UniProt P51449); experiment: qHTS assay to identify small molecule antagonists of the retinoid-related orphan receptor gamma (ROR-gamma) signaling pathway (AID 1159521)
How it was run: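 Tet-on ROR-gamma CHO cells with ROR response element-luciferase reporter; compounds added 2 hr before 1 uM doxycycline induction, then 16 hr at 37 C. Antagonism scored as decreased ONE-Glo luminescence.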

[9] = qHTS assay to identify small molecule agonists of the AP-1 signaling pathway - cell viability counter screen (AID 1159525; calls by dose curve; note: nearly all actives have a fitted effect of over 55% in size)
How it was run: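 Same-well cytotoxicity counter screen of the Tox21 10K library in ME-180 cells. The readout is ATP-dependent luminescence after 5 h compound treatment. Data are normalised to DMSO and tetra n-octyl ammonium bromide controls.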

[10] = qHTS assay to identify small molecule agonists of the AP-1 signaling pathway (AID 1159526; calls by dose curve; note: % is set by controls: 0 for no effect and ±100 for the full control effect)
[11] = biological target: Retinoic acid receptor RXR-alpha (Homo sapiens) (UniProt P19793); experiment: qHTS assay to identify small molecule agonists of the RXR signaling pathway (AID 1159527; calls by dose curve; note: % is set by controls: 0 for no effect and ±100 for the full control effect; nearly all actives have a fitted effect of over 35% in size)
How it was run: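 GeneBLAzer RXR-alpha-UAS-bla HEK 293T cells in 2% charcoal-stripped FBS medium were exposed to compounds for 16 hr at 37 C in agonist mode. Beta-lactamase reporter read as 460/530 nm FRET ratio after 2 hr substrate loading.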

[12] = qHTS assay to identify small molecule agonists of the RXR signaling pathway - cell viability counter screen (AID 1159529)
How it was run: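 RXR-alpha-UAS-bla HEK 293T cells in medium with 2% charcoal-stripped FBS were pre-incubated 5 hr, then compound-treated 16 hr at 37 C. Viability was read by CellTiter-Glo luminescence in the same wells as the beta-lactamase assay, with tetraoctyl ammonium bromide as positive control.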

[13] = qHTS assay to identify small molecule antagonists of the retinoid acid receptor (RAR) signaling pathway - cell viability counter screen (AID 1159551); note: % is set by controls: 0 for no effect and ±100 for the full control effect; nearly all actives have a fitted effect of over 35% in size
How it was run: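 Cells (C3RL4) are plated, incubated overnight, dosed with compound in DMSO, then given retinol at 1 uM final. After 6 h at 37 C, CellTiter-Glo is added and luminescence read following 30 min at room temperature.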

[14] = qHTS assay to identify small molecule antagonists of the retinoic acid receptor (RAR) signaling pathway (AID 1159552)
How it was run: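 Retinol signaling pathway inhibitors screened in C3RL4 RARE-luciferase reporter cells seeded overnight at 37 C, then compounds added with 1 uM (final) retinol as pathway substrate. After 6 hr at 37 C, luciferase luminescence read after 30 min at room temperature.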

[15] = qHTS assay to identify small molecule agonists of the retinoic acid receptor (RAR) signaling pathway (AID 1159553); note: % is set by controls: 0 for no effect and ±100 for the full control effect
How it was run: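 Seed C3RL4 reporter cells at 1,000 per well and incubate overnight at 37 C. Add compounds in DMSO, incubate 6 hr. Add luciferase reagent, wait 30 min at room temperature, read luminescence.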

[16] = qHTS assay to identify small molecule antagonists of the estrogen related receptor (ERR) signaling pathway from Tox21 library - cell viability counter screen (AID 1224834); note: % is set by controls: 0 for no effect and ±100 for the full control effect; nearly all actives have a fitted effect of over 30% in size
How it was run: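 ERR cells, 2,000/well; 6 h settle at 37 C/5% CO2; pin-tool compound transfer in DMSO; 17.5 h at 37 C; CellTiter-Fluor, 30 min; fluorescence intensity.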

[17] = biological target: Luciferin 4-monooxygenase (Photinus pyralis) (UniProt P08659); experiment: qHTS assay to identify small molecule inhibitors of firefly luciferase (AID 1224835); note: series mostly up to about 120 µM; % is set by controls: 0 for no effect and ±100 for the full control effect; nearly all actives have a fitted effect of over 25% in size
How it was run: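 Biochemical qHTS: compounds run as interplate titrations against purified firefly enzyme, with D-luciferin and ATP each at its KM concentration. Light output recorded by CCD imaging.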

[18] = qHTS assay to identify small molecule agonists of the constitutive androstane receptor (CAR) signaling pathway - cell viability counter screen (AID 1224836); note: series mostly up to about 92 µM; % is set by controls: 0 for no effect and ±100 for the full control effect; nearly all actives have a fitted effect of over 45% in size
How it was run: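 HepG2 cells stably carrying hCAR and a CYP2B6-2.2kb reporter; 15-concentration compounds plus PK11195 (final 0.75 uM), 23 hr at 37 C/5% CO2. Viability read by CellTiter-Fluor fluorescence.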

[19] = qHTS assay to identify small molecule antagonists of the constitutive androstane receptor (CAR) signaling pathway - cell viability counter screen (AID 1224837); note: series mostly up to about 92 µM; % is set by controls: 0 for no effect and ±100 for the full control effect; nearly all actives have a fitted effect of over 45% in size
How it was run: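 Viability was measured with CellTiter-Fluor in a HepG2 line carrying stably transfected hCAR and a CYP2B6-2.2kb construct. Cells were exposed for 23 hr at 37 C to 15 compound concentrations with 50 nM CITCO as agonist.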

[20] = biological target: Nuclear receptor subfamily 1 group I member 3 (Homo sapiens) (UniProt Q14994); experiment: qHTS assay to identify small molecule antagonists of the constitutive androstane receptor (CAR) signaling pathway (AID 1224838);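 note: HepG2 cells stably expressing hCAR with CYP2B6 luciferase reporter stimulated by CITCO; % is set by controls: 0 for no effect and ±100 for the full control effect; nearly all actives have a fitted effect of over 40% in size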
How it was run: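 Antagonist mode used CITCO at a final 50 nM to activate CAR in human hepatoma HepG2 cells carrying stable hCAR and a 2.2 kb CYP2B6 promoter-luciferase construct. Compounds were tested at 15 concentrations over 24 h, with luminescence as the end point.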

Luciferin 4-monooxygenase (Photinus pyralis), sequence (P08659 whole entry, looked up): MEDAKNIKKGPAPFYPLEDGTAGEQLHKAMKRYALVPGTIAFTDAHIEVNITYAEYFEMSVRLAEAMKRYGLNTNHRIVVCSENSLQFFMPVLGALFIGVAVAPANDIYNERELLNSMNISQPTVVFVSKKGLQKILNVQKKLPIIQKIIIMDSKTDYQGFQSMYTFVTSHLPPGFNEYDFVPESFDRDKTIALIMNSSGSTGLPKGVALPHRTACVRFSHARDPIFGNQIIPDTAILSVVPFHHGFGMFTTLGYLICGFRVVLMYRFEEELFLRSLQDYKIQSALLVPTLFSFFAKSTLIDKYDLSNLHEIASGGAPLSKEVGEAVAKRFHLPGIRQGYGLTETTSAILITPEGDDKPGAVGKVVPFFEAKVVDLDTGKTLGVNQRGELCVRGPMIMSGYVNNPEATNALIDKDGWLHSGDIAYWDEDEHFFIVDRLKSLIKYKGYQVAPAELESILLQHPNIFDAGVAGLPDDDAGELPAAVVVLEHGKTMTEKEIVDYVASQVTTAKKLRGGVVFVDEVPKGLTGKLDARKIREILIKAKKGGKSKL
Retinoic acid receptor RXR-alpha (Homo sapiens), sequence (P19793 whole entry, looked up): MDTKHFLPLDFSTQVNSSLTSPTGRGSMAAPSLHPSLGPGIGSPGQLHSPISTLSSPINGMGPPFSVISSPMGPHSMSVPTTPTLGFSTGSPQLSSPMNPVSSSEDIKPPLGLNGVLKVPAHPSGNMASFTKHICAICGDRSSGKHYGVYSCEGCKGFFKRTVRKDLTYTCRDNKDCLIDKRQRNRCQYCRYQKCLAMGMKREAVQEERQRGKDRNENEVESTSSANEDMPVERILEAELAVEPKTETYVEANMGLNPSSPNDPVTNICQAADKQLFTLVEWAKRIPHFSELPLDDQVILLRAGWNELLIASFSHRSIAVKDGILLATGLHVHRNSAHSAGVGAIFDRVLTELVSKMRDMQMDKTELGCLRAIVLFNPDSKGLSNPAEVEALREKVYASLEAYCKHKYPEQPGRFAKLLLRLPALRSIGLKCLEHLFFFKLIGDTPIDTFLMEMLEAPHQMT
Nuclear receptor subfamily 1 group I member 3 (Homo sapiens), sequence (Q14994 whole entry, looked up): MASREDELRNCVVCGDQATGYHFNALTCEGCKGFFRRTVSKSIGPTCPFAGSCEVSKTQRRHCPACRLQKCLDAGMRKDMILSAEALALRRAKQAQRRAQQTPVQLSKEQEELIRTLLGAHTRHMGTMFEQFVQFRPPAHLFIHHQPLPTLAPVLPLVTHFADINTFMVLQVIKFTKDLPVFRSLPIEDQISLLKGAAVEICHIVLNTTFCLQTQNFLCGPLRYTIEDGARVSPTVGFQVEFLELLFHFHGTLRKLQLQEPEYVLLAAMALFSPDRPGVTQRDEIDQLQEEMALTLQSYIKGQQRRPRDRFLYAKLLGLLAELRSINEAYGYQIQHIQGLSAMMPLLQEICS

Cc1ccc(N)cc1S(=O)(=O)O
inactive: outcome [1] | outcome [2] | outcome [3] | outcome [4] | outcome [5] | outcome [6] | outcome [7] | outcome [8] | outcome [9] | outcome [10] | Potency [11] | outcome [12] | outcome [13] | outcome [14] | Potency [15] | outcome [16] | Potency [17] | outcome [18] | outcome [19] | Potency [20]

COc1c2occc2c(OC)c2c(=O)cc(C)oc12
inactive: outcome [1] | outcome [2] | outcome [3] | outcome [4] | outcome [5] | outcome [6] | outcome [7] | outcome [8] | outcome [9] | outcome [10] | Potency [11] | outcome [12] | outcome [13] | outcome [14] | Potency [15] | outcome [16] | Potency [17] | outcome [18] | outcome [19] | Potency [20]

O=Cc1ccccc1Cl
inactive: outcome [1] | outcome [2] | outcome [3] | outcome [4] | outcome [5] | outcome [6] | outcome [7] | outcome [8] | outcome [9] | outcome [10] | Potency [11] | outcome [12] | outcome [13] | outcome [14] | Potency [15] | outcome [16] | Potency [17] | outcome [18] | outcome [19] | Potency [20]

CCOC(CN1CCN(CC(C)C(=O)c2ccccc2)CC1)c1ccccc1 (stereo not given)
inactive: outcome [1] | outcome [2] | outcome [3] | outcome [4] | outcome [5] | outcome [6] | activity, negative = cytotoxicity [7] -1.7% [at 19 µM] | activity change, negative = inhibition [8] -4.62% [at 19 µM] | viability change, negative = cytotoxic [9] 14.4% [at 15.8 µM] | activation [10] 5.61% [at 15.8 µM] | activation [11] -12% [at 15.8 µM] | activity change, negative = cytotoxicity [12] -11.3% [at 15.8 µM] | activity change, negative = cytotoxicity [13] 3.44% [at 19 µM] | activity, negative = inhibition [14] 1.21% [at 19 µM] | Potency [15] | viability change, negative = cytotoxic [16] -3.03% [at 19 µM] | activity change, negative = inhibition [17] -1.09% [at 23.6 µM] | viability change, negative = cytotoxic [18] 0.779% [at 19 µM] | activity change, negative = cytotoxicity [19] 3.98% [at 19 µM] | activity, negative = inhibition [20] -25.3% [at 19 µM]

COc1cc2c(cc1OC)C(=O)C(CC1CCN(Cc3ccccc3)CC1)C2 (stereo not given)
inactive: outcome [1] | outcome [2] | outcome [3] | outcome [4] | outcome [5] | outcome [6] | outcome [7] | outcome [8] | outcome [9] | outcome [10] | Potency [11] | outcome [12] | outcome [13] | outcome [14] | Potency [15] | outcome [16] | Potency [17] | outcome [18] | outcome [19] | Potency [20]

NCC1(Cc2noc(=O)[nH]2)CCCCC1
inactive: outcome [1] | outcome [2] | outcome [3] | outcome [4] | outcome [5] | outcome [6] | outcome [7] | outcome [8] | outcome [9] | outcome [10] | Potency [11] | outcome [12] | outcome [13] | outcome [14] | Potency [15] | outcome [16] | Potency [17] | outcome [18] | outcome [19] | Potency [20]
